# The list is not random: actives were taken first. Their share in the collection is about 18%.
# VDR inh = inhibitors of human vitamin D receptor; VDR-SRC2-3 peptide fluorescence polarization, 2 h; Potency, µM, inactives show max response, negative = inhibition, most hits filed as inhibitors; 0.93% of 400,000 active
#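 After 23 nl compound addition and a short centrifugation, plates sat for 2 hours at ambient temperature; polarization of fluorescence then indicated loss of VDR binding to peptide SRC2-3.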
# TDP1 cell noCPT = qHTS for Inhibitors of human tyrosyl-DNA phosphodiesterase 1 (TDP1): qHTS in cells in absence of CPT | DT40 Tdp1-/- hTDP1 cells, no CPT, ATP luminescence, 48 h | Potency, µM (highest dose often 46.2 µM), without a hit: at the highest dose activity change, negative = growth inhibition, hits mostly inhibitors | 15% of 420,000 active; also: nearly all actives have a fitted effect of over 55% in size
#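 A cellular qHTS used chicken DT40 cells lacking endogenous Tdp1 but carrying stably transfected human TDP1. Compounds were applied without camptothecin, and cell growth kinetics were judged by ATP-dependent luminescence after ≥48 hr.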
# TDP1 block = TDP1 (human) enzyme inhibition. Q9NUW8. recombinant TDP1, AlphaScreen DNA substrate cleavage. Potency, µM (top dose mostly 130 µM), inactives show top-dose activity change, negative = inhibition, actives largely listed as inhibitors. 0.28% of 350,000 active. AID 485290; also: nearly all actives have a fitted effect of over 40% in size
# Target sequence (Q9NUW8 whole entry, looked up): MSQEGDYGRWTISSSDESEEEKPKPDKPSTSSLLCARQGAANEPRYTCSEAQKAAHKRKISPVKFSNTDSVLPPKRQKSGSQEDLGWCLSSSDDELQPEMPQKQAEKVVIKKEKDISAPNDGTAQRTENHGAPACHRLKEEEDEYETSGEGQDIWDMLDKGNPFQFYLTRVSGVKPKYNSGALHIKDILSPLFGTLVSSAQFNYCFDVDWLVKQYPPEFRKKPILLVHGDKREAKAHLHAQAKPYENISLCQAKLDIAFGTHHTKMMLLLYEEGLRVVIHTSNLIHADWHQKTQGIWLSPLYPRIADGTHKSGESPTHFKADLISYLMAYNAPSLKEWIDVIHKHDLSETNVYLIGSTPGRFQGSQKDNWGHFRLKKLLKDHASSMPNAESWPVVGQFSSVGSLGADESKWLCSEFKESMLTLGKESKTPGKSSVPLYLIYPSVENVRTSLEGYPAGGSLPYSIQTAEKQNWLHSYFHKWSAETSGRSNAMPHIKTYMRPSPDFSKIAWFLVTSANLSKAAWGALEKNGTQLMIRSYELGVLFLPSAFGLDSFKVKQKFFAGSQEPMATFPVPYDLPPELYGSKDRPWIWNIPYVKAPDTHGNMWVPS
#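 Steps: enzyme plus compound, 15 min RT; add biotin/phosphotyrosine-FITC oligonucleotide (15 nM final), react 5 min; add donor/acceptor beads (10 ug/ml final), 10 min; read AlphaScreen. Tdp1 at 1 nM final.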
# KAT2A inh = inhibitors of human GCN5L2 histone acetyltransferase | Q92830 | GCN5L2 HAT assay, ThioGlo1 CoA-SH fluorescence | Potency, µM (highest dose often 58.9 µM), for the others: at the top dose activity change, negative = inhibition, hits mostly inhibitors | 0.21% of 390,000 active | AID 504327
#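 Titration-based screen in which CoA formation is detected via maleimide probe ThioGlo1 (50uM) turning fluorescent on thiol reaction; substrates H3(1-25) 75uM and acetyl-CoA 70uM, GCN5L2 20nM, 20 min incubation at room temperature.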
# PLK1 PBD block = inhibitors of human PLK1 polo-box domain binding; Potency, µM, for inactives: max response, negative = inhibition, usual class: inhibitors; AID 720504; Plk1 PBD binding of FITC phosphopeptide, fluorescence polarization; 2.8% of 360,000 active; also: series mostly up to about 57 µM; nearly all actives have a fitted effect of over 65% in size
# TDP1 cell CPT = growth inhibition of DT40 Tdp1-/-;hTDP1 cells with camptothecin (screen for TDP1 inhibitors). 12% of 420,000 active. AID 686979. chicken DT40 Tdp1-/-;hTDP1 cells + 20 nM CPT, ATP luminescence, 48 h. Potency, µM (titrated, usually from 46.2 µM), for the others: top-dose activity change, negative = growth inhibition, most hits filed as inhibitors; also: nearly all actives have a fitted effect of over 55% in size
#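 Chicken DT40 Tdp1-/- cells stably complemented with human TDP1 were seeded at 400 cells/well in medium containing 20 nM camptothecin, exposed to pin-transferred compounds, and grown at 37 °C for at least 48 hr. Viability was read as ATP luminescence.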
# * marks the source's active call; other numbers are inactive results; ? = inconclusive; nt = no result given; [ ] = dose if it differs, or a comment. Calls follow the shape of the dose curve; as a rule, active = well fitted curve in the direction sought with a large enough effect; inconclusive = small, poorly fitted or top-dose-only effect, or another doubt; inactive = no such curve, though single readings can be large; an effect the other way counts as inactive or inconclusive. % is scaled to controls: 0 for no effect and ±100 for the full control effect; potency is read from the fitted curve at half-maximal effect.
SMILES,VDR inh,TDP1 cell noCPT,TDP1 block,KAT2A inh,PLK1 PBD block,TDP1 cell CPT
O=C(COC(=O)c1ccc(S(=O)(=O)N2CCOCC2)cc1)Nc1ccccc1OC(F)F,-6%,-16%,-1%,-1%,4%,-8%
CCOc1ccc(C2=Nc3ccc(Br)cc3C(c3ccc(N4CCOCC4)cc3)=NN2)cc1,-2%,15µM*,4%,-13%,4%,?
COc1ccc(CCNC(=O)CCn2c(=O)c3cccn3c3ccc(F)cc32)cc1OC,4%,16µM*,4%,-4%,nt,?
CCOC(=O)c1[nH]c(C)c(CCC(=O)Nc2ccc(Br)c(C)c2)c1C,12%,?,5%,-5%,nt,?
CCNc1ncc2nc(CCc3ccccc3)c(=O)n(Cc3cccc(OC)c3)c2n1,-15%,-12%,nt,-3%,nt,-24%
CCc1cccc(NC(=O)CN2CCCN(Cc3cccc(C)c3)S2(=O)=O)c1,15%,29µM*,1%,18%,nt,?
COc1ccc(Nc2cc(C(=O)NCCCN3CCOCC3)c3ccccc3n2)c(OC)c1,-1%,-25%,8%,-11%,-14%,-4%
O=C1NC[C@@H](CCCCN2C[C@H](Cc3ccc(O)cc3)N(Cc3ccccc3)C(=O)C2=O)N(Cc2ccccc2)C1=O,nt,-5%,nt,nt,0%,-8%
COc1ccc(-c2nnc(Nc3ccc(OC)c(C(N)=O)c3)c3ccccc23)cc1,24%,16µM*,0%[12.3 µM],0%,nt,?
Cn1c(=O)[nH]c(=O)c2c1[nH]c(=S)n2CCCc1ccccc1,40µM*,-26%,nt,16µM*,30µM*,4%
CCNc1nc(OC)nc(Oc2ccc(=O)[nH]n2)n1,-4%,nt,2%,-5%,nt,nt
CCNC(=O)N(C)C[C@H]1N[C@@](C)(C(=O)OC)[C@H]2C(=O)N(C)C(=O)[C@@H]12,-14%,-16%,1%,-2%,?,-6%
O=C(N/N=C/c1ccc(N2CCOCC2)s1)c1ccccc1Cl,?,-20%,-3%,-13%,24µM*,?
CC(=O)N1CCCc2cc(S(=O)(=O)N3CCN(c4ccc(F)cc4)CC3)ccc21,-3%,16µM*,1%,0%,nt,23µM*
CC(C)CCN(Cc1ccco1)S(=O)(=O)c1ccc(-c2ccc(=O)[nH]n2)s1,-10%,-6%,3%,-4%,-15%,?
Cc1ccc(-c2cc(C(=O)NCCCn3ccnc3)c3cc(Br)ccc3n2)o1,-6%,?,12%,-6%,24µM*,?
Cc1c(C)c2c(c(C)c1O)CCC(C)(C(=O)O)O2 (configuration not stated),-2%,-16%,nt,-6%,-11%,-19%
Cc1cccc(/C(N)=N/OC(=O)N2c3ccccc3Sc3ccccc32)c1,6%,21µM*,13%,-11%,-18%,?
CN=C1SC(CC(=O)Nc2ccccc2F)C(=O)N1/N=C/c1ccc(O)c(OC)c1 (configuration not stated),-3%,13µM*,8%,29%,1%,23µM*
Cc1ccc(Cc2c(-c3cccc(Cl)c3)nc3c4ccccc4ccn23)cc1,nt,?,nt,nt,13%,?
Cc1ccc(CN2CCN(/N=C/C(Br)=C\c3ccccc3)CC2)cc1,1%,4.1µM*,11%,-1%,-10%,?
Cc1onc(-c2c(Cl)cccc2Cl)c1C(=O)Nc1ccc(N2CCOCC2)cc1,2%,2%,6%,-4%,-1%,7%
CC(C)NC(=O)NC(=O)COC(=O)C1(C)CC1(Cl)Cl (configuration not stated),-14%,3%,0%,-5%,2%,1%
O=c1c(-c2ccccc2)c(-c2ccccc2)oc2cc(O)cc(O)c12,?,?,nt,?,0%,-19%
Nn1c(Cc2ccc(F)cc2)n[nH]c1=S,4%,0%,0%,-2%,19µM*,3%
SMILES,VDR inh,TDP1 cell noCPT,TDP1 block,KAT2A inh,PLK1 PBD block,TDP1 cell CPT
CC(C)NC(=O)c1ccc2c3n(nc2c1)-c1ccc(Cl)cc1CO3,0%,?,-5%,28%,5%,?
CCOC(=O)OCC1OC(C#Cc2ccccc2)C=CC1OC(=O)OCC (configuration not stated),nt,nt,4%[21 µM],nt,nt,nt
c1ccc(-c2n[nH]c(-c3ccccc3)c2-c2nc3ccccc3[nH]2)cc1,?,?,5%,?,27µM*,?
Cc1ccc(OCC(=O)NNC(=O)C2CCN(c3ncnc4sc(C)c(C)c34)CC2)cc1,6%,?,0%,-10%,-9%,?
FC(F)(F)c1ccnc(Sc2n[nH]c(C(F)(F)F)n2)c1,-5%,?,0%,-3%,-12%,-26%
O=C(O)c1ccccc1NC(c1ccccc1)c1ccc(Cl)cc1 (configuration not stated),-26%,?,nt,0%,?,-18%
CCOC(=O)N1CCN(C(=O)c2cc(COc3ccc4ncccc4c3)on2)CC1,-4%,6.5µM*,4%,-14%,-18%,6.5µM*
O=C(Nc1ccccc1Br)c1ccccc1-c1ccccc1,-9%,6.5µM*,-3%,-8%,-8%,5.8µM*
CCNC(=S)N1N=C2c3ccccc3CCC2C1c1ccc(F)cc1 (configuration not stated),-20%,23µM*,7%,-1%,-4%,?
O=C(c1ccco1)N1CCN(S(=O)(=O)c2cccc(Cl)c2)CC1,10%,-3%,nt,-7%,-3%,6%
Cn1c(/C(C#N)=C/c2ccccc2Br)nc2ccccc21,?,12µM*,0%[12.3 µM],-1%,nt,15µM*
O=C(c1c[nH]c(C(=O)C(Cl)(Cl)Cl)c1)c1c(F)cccc1F,?,21µM*,nt,2%,5.3µM*,?
Cc1cccc(C)c1NC(=O)c1cc(S(=O)(=O)N2CCCc3ccccc32)ccc1F,4%,4.1µM*,5%,1%,nt,10µM*
O=C1NC2=C(C(=O)CCC2)C(c2ccccc2)N1 (configuration not stated),-5%,-23%,-6%,-13%,-9%,-3%
Cc1ccc(NC(=S)N2CCN(c3ncccn3)CC2)c(C)c1,-13%,1%,3%,-9%,-4%,12%
CCOC(=O)c1cc(Cl)c2c(ccc3ccccc32)n1,nt,-16%,nt,nt,2%,0%
O=c1nc(N/N=C/C=C/c2ccccc2)cn[nH]1,13%,8.2µM*,5%,0%,-4%,?
O=C1C2C3C=CC(C3)C2C(=O)N1c1ncn[nH]1 (configuration not stated),-3%,0%,16µM*,-3%,-22%,-5%
CC(C)(Oc1ccc(C2CCCc3ccccc32)cc1)C(=O)O (configuration not stated),-1%,-9%,8%,-18%,nt,0%

# Assay outcomes deposited in PubChem by National Center for Advancing Translational Sciences (NCATS).
